This is an account of results in ChEMBL document CHEMBL3988442, “University of Dundee, Small-Polar-MMV Screening Library” (2021).

Hit rate of the full screen: of about 66,000 compounds, about 960 (1.5%) showed an effect of 50% or more. This excerpt belongs to a sample that is enriched for strong results.

The assay has as its system Trypanosoma brucei. Put plainly: Trypanosoma brucei 72 hour study. It is filed as functional, organism-based. Further details: scale not given: in the data most compounds retested in dose-response had high values.

For the compound `CC[C@H](C)[C@H](N)C(=O)Nc1nc(-c2cnc(N3CCOCC3)nc2)cs1`, the “Percent Effect” value (30.3 µM, […]) was 13.61%.

Turning to `COc1ccc(N(c2ccccc2)c2ccc(C(=O)O)s2)cc1`, the “Percent Effect” value (30.3 µM, […]) is -3.945%. Turning to `O=C(O)CC(O)(CC(=O)O)C(=O)O.OCCN(Cc1ccncc1)CC1(c2ccc(Cl)cc2)CC1`, the “Percent Effect” value (30.3 µM, […]) was -34.12%. For `Cn1cnc2c1C(COCC1CCOCC1)CN(C1CCOCC1)C2.O=C(O)C(F)(F)F.O=C(O)C(F)(F)F` (stereo unspecified), where the note is “30 µM, 30.03 µM”, the “Percent Effect” value worked out at 15.95%. As to `Cl.c1cnc2c(c1)cc([C@H]1CCCO1)n2CCN1CCCC1`, where the note is “30.3 µM, […]”, the “Percent Effect” value came out at 24.71%. As to `Cn1cccc1C(=O)N1CCC2(CCCN2Cc2ccccc2)CC1.O=C(O)C(F)(F)F`, under “30 µM, 30.03 µM”, the “Percent Effect” value was determined as 11.3%. On the same count and under the same terms, next, `Cc1nn(C)c2c(=O)n(CC(=O)Nc3cc(Cl)cc(Cl)c3)nnc12`: 63.83%. Regarding `CCn1nc(C)c2nnn(CC(=O)Nc3ccccc3)c(=O)c21`, the “Percent Effect” value (30.3 µM, […]) is -5.47%. For the compound `CCn1nc(C)c2nnn(CC(=O)Nc3cccc(Cl)c3)c(=O)c21`, under “30 µM, 30.03 µM”, the “Percent Effect” value is listed as 35.21%. Take `CCn1nc(C)cc1C(=O)N1C[C@@H]2C[C@@H](C)O[C@@H]2C1.O=C(O)C(F)(F)F`: for the setting “30.3 µM, […]”, the “Percent Effect” value was found to be 3.708%.

Turning to `COCC1CN(C(=O)c2ccoc2)Cc2cnn(CC3CCOCC3)c21.O=C(O)C(F)(F)F` (stereo unspecified), the “Percent Effect” value (30.3 µM, […]) was -46.76%.

Take `NC1C=C(C(F)(F)F)NC=C1c1ccccc1` (stereo unspecified): where the note is “30.3 µM, […]”, the “Percent Effect” value is 8.109%. Regarding `CC(C)CC(=O)N1C[C@@H]2CCN(c3cnccn3)C[C@@H]2C1.O=C(O)C(F)(F)F`, the “Percent Effect” value (30.3 µM, […]) is recorded as -10.22%. Regarding `CC(C)(C)S(=O)(=O)CCNC(=O)c1ccc2cc[nH]c2c1`, the “Percent Effect” value (30 µM, 30.03 µM) is 101.8%. On the same count and under the same terms, for `CC(C)(C)S(=O)(=O)CCNC(=O)c1ccc2ccccc2c1` the value was -8.633%; for `CC(C)(C)OC(=O)NCCNC(=O)c1ccc2cc[nH]c2c1`, 3.798%. As to `CN1CCN(CCO)C(=O)C12CCN(Cc1ccsc1)CC2.O=C(O)C(F)(F)F.O=C(O)C(F)(F)F`, the “Percent Effect” value (30.3 µM, […]) is listed as -7.984%. Take `CN(C(=O)[C@H]1CSCN1C(=O)OC(C)(C)C)C1CC1`: under “30 µM, 30.03 µM”, the “Percent Effect” value is reported as -17.54%.

On to `Cn1nc2c(cc1=O)CN(Cc1coc(-c3cccc(F)c3)n1)CC2`, for which the “Percent Effect” value (30.3 µM, […]) was 75.84%. Still for that read-out and setting: next, `Cn1nc2c(cc1=O)CN(Cc1coc(-c3ccc(F)cc3)n1)CC2`: 21.89%; `Cn1nc2c(cc1=O)CN(Cc1coc(-c3ccccc3)n1)CC2`: -6.992%. As for `CN1CCN(c2ccc(F)cc2NC(=O)NCc2ccon2)CC1`, under “30.3 µM, […]”, the “Percent Effect” value is reported as -94.37%. As for `Cc1nccn1CC1CCN(C(=O)Cc2ccccc2)CC1`, the “Percent Effect” value (30 µM, 30.03 µM) was -11.09%. As to `CC(C)N(C)Cc1cnc2n1CCN(Cc1ccsc1)C2.O=C(O)C(F)(F)F.O=C(O)C(F)(F)F`, the “Percent Effect” value (30.3 µM, […]) was -0.145%. On to `Cc1cc(-c2nccs2)nc(C2CCN(Cc3ccc(F)cc3)CC2)n1.Cl`, for which the “Percent Effect” value (30.3 µM, […]) was -1.786%. Turning to `CC(C)(C)c1cc(NC(=O)CN2CCc3cncnc3C2)on1`, the “Percent Effect” value is on record as 8.588% (30.3 µM, […]) and -38.22% (10 mM, 10 mM as filed; unlikely as a test dose).

For the compound `CC(C)c1cc(NC(=O)CN2CCc3cncnc3C2)on1`, the “Percent Effect” value (30 µM, 30.03 µM) stood at 51%. On to `Cc1cc(NC(=O)CN2CCc3cncnc3C2)on1`, for which the “Percent Effect” value was 8.362% (30.3 µM, […]) and -44.64% (10 mM, 10 mM as filed; unlikely as a test dose). For `COC[C@@H]1CCC[C@@]12CN(Cc1ccco1)CCO2.O=C(O)C(F)(F)F`, the “Percent Effect” value (30 µM, 30.03 µM) was -1.793%. With `CCn1cc(N2Cc3nc(N4CCCC4)ncc3C2=O)cn1`, under “30.3 µM, […]”, the “Percent Effect” value is -27.06%. For the compound `CC(C)c1nccn1C(C)C(=O)N1CCN(c2ccccc2Cl)CC1` (stereo unspecified), the “Percent Effect” value (30 µM, 30.03 µM) amounted to 16.25%. For the compound `Cc1cc(N2CCN(C(=O)C(C)n3ccnc3C(C)C)CC2)cc(C)n1` (stereo unspecified), for the setting “30 µM, 30.03 µM”, the “Percent Effect” value is -26.06%.

Consider `Cc1cccnc1N1CCN(C(=O)C(C)n2ccnc2C(C)C)CC1` (stereo unspecified), for which the “Percent Effect” value (30 µM, 30.03 µM) is listed as 78.55%. Take `CN(C)CC1CN(C(=O)CCc2ccccc2)Cc2nccn2C1.O=C(O)C(F)(F)F` (stereo unspecified): the “Percent Effect” value (30 µM, 30.03 µM) was -27.78%.

Turning to `O=C1O[C@@H]2CN(Cc3ccncc3)C[C@@H]2N1CCCN1CCOCC1`, the “Percent Effect” value (30 µM, 30.03 µM) is recorded as -21.02%.

Consider `O=C1O[C@@H]2CN(CCc3ccccc3)C[C@@H]2N1CCCN1CCOCC1`, for which the “Percent Effect” value (30 µM, 30.03 µM) is recorded as -26.55%. Consider `O=C1O[C@@H]2CN(Cc3ccccc3)C[C@@H]2N1CCCN1CCOCC1`, for which the “Percent Effect” value (30 µM, 30.03 µM) came out at 65.91%. `CC(C)CC(=O)N1CC[C@@H]2[C@H](CC1)N(Cc1cccnc1)CCS2(=O)=O.O=C(O)C(F)(F)F.O=C(O)C(F)(F)F`: for the setting “30.3 µM, […]”, the “Percent Effect” value is -39.88%. On to `Cc1cccc(CN(Cc2ccccn2)Cc2ncc(C(C)(C)C)o2)c1`, for which, for the setting “30.3 µM, […]”, the “Percent Effect” value is 99.39%.

In the case of `CCN(Cc1cccc(Cl)c1)Cc1ncc(C(C)(C)C)o1`, the “Percent Effect” value (30.3 µM, […]) is listed as -76.17%. On the same count and under the same terms, for `Cc1cccc(CN(Cc2ccccn2)S(=O)(=O)N(C)C)c1` the value was 5.656%.

For `Cc1ccc(SCCCNC(=O)c2cn([C@H]3CC[C@@H](N)CC3)nn2)cc1`, where the note is “30.3 µM, […]”, the “Percent Effect” value amounted to 59.21%. As to `Cc1ccc(SCCN(C)C(=O)c2cn([C@H]3CC[C@@H](N)CC3)nn2)cc1`, for the setting “30.3 µM, […]”, the “Percent Effect” value is on record as -119%. With `CCN(CCSc1ccccc1)C(=O)c1cn([C@H]2CC[C@@H](N)CC2)nn1`, the “Percent Effect” value (30.3 µM, […]) is on record as -71.42%.
